From the supplement of paper PMC6555819

System: VDR:RXRa (NR concentration 270 nM, RXRa partner concentration 90 nM)
Experiment: PBM binding z-score (relative to random genomic background probes); higher = stronger binding; sequences stand for … in GC…GCGATTGACAGCGTAGAATGAAGG
Method: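 Protein-binding microarray (Agilent 4x180K custom design, double-stranded 60-nt probes: 5' GC cap, 34-nt variable region, 24-nt constant primer region; full probe sequence given). Purified or IVT nuclear receptor:RXRα heterodimers (3:1 NR:RXRα, mostly 270:90 nM) or homodimers were incubated for 1 h in PBS with 2% milk and no ligand, then detected with Alexa488 antibodies. Fluorescence from o1-orientation probes (~5 replicates averaged) was converted to z-scores against 500 random hg19 background probes. Variable regions are seed direct-repeat (DR0–DR5) sites, all their single-nucleotide variants and half-site ablations.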

Compared with AGAATGAGGTTAACATCAGGGAAACAGAATACAT, TCGAGTACGTTACCAATGGGGCATTCAGCTTTCT is lower in PBM binding z-score: 1.75 for the first, 0.458 for the second.

Going from CGTCCAAGGTCAAGGTCTGTGAAAGAGACTCGAA to ATATGTATGTTACATCCGGGTCATTCAGGCTATG, the PBM binding z-score falls from 3.73 to 3.02.

First: ATCTTTAGGTAAGACTCAGTTCAGTGAAGAACGC
Second: CAGCCTAGGTCAGGGCCAGTAGAGGAGGAACGTT
The PBM binding z-score of the first is higher: 0.748 for the first, -0.0759 for the second.

First: ATATGTACGTTATCGGGTCATTCAGTTTGCGCAT
Second: TCATATAGGTAATACAGGTGAAAGTGGGCATCTA
The PBM binding z-score of the first is higher: 5.03 for the first, 1.47 for the second.

Going from CCTTACGGGTTACGAGGTTATAGCACGACGAGCG to GCTGCTAGGTCAACTGATGGTAAGCTAAAGCTCG, the PBM binding z-score falls from 2.36 to 1.23.

Going from AGTCAAAGTTCAGGACGAGGTAACGCAAAGCACG to ATCTCTAGGTAACCAAGTTCGGTGAATGCCGAAC, the PBM binding z-score falls from 2.89 to 1.83.

First: TCGAGTAGGTTAGGGGCATTCACAATGGCGTCGA
Second: CACACTAGGTCACCGGAAGGTCAAAGTCCGCATG
The PBM binding z-score of the first is lower: 0.522 for the first, 5.97 for the second.

First: GGAACGAGGGCAGAGTTGATAGCATCTGTCGACG
Second: TCATATAGGTAAAAGGTGAAAGGCGGTGTGGTAA
The PBM binding z-score of the first is lower: 0.0819 for the first, 1.39 for the second.

First: GGACCGAGGGCATTCGAGTTGATAGCATGGCGAT
Second: ATCGTAAGGTCGAGGTGAGTATAGAGAAAGGGAA
The PBM binding z-score of the first is higher: 3.66 for the first, 1.99 for the second.

First: ATCTCTAGGAAACCAAGTTCAGTGAATGCCGAAC
Second: ACTAGCAGGGCAAGTTTGGGTCACTCAAACAAAG
The PBM binding z-score of the first is higher: 1.49 for the first, 1.32 for the second.

Compared with ATATGTAGGTTAGCTGCGGTCATTCAGACTAGGC, ATATGTAGGTTAGCTGGGATCATTCAGACTAGGC is lower in PBM binding z-score: 2.23 for the first, 0.919 for the second.

First: AGAATGAGGTTTAGATCAGGGAAACAGAATACAT
Second: TCTATTCGTTGAAGGGCAACCGACGAGTCCGTTT
The PBM binding z-score of the first is lower: -0.225 for the first, 1.08 for the second.

Compared with CCGACAGGGGCAAGGTTACCATAACGCACAGCCA, CCTACTGGGCCACAGGTCATTGATTCCAATGCTC is higher in PBM binding z-score: 0.616 for the first, 1.99 for the second.

Going from TCGAGTAGGTTAGTCGGGGCATTCTGCCAACATA to ATCGAAAGGTCGAAGGTGAGGATACCCACCCGAA, the PBM binding z-score rises from 2.15 to 2.71.

Going from ACTAGTTGGTCAGCTGCGGTCACACACAATTCGG to GGAACGAGGGCAAAGTTGGTAGCATCTGTCGACG, the PBM binding z-score rises from 0.586 to 1.14.

Compared with CGATCTAGGTCAGAACAGGACAGTGAAGGATGAT, CCTAGTAGTTGACCATAAGGGCAACCGAAGCTCG is higher in PBM binding z-score: 0.316 for the first, 0.633 for the second.

Going from AATACAGGGTCACTAGGCCAGAGGAGGTACGAAT to CCTACTGGGCCAAAGGTCATTAATTCCAATGCTC, the PBM binding z-score rises from 4.09 to 4.22.

First: CCTAGCAGGCCAGCGTCACTCAAGCATTTCGCTT
Second: ACTACAGGGTCATCGTAGGCCAGAGTACGCACAG
The PBM binding z-score of the first is lower: -0.645 for the first, 5.05 for the second.

Compared with CGTCCAAGGACAAGGTCAGTGAAAGAGACTCGAA, AGAACGAGGGCACGCTGACTTGATAGCAGAGTAG is lower in PBM binding z-score: 1.54 for the first, 1.02 for the second.

Going from CCTAGCAGGCCAATCTGGGTAACTCAAGGCTTGA to TCTACTTGGTCAAAGGTCACACACTCGAAATGCG, the PBM binding z-score rises from -0.773 to 5.28.
